Test results taken from PubChem BioAssay.

Experiment: viability profiling in RPMI8226 myeloma cells – cell-based, resazurin fluorescence, basal, 24 h, PK04 Diversity Set, profiling panel (AID 1180);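 also: RPMI8826 multiple myeloma cell line at 5000 cells per well; test concentration not given here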
Details: higher = more signal

SMILES | z-score
CCS[C@H]1[C@@H](C(=O)O)[C@H](c2ccc(C)cc2)N(S(=O)(=O)c2ccc(C)cc2)[C@@H]1CC | -0.702
CN1C(=O)C2C=CC(C(O)C#Cc3ccccc3)N(N3CCCCC3)C2C1=O (stereo not drawn) | -0.0142
O=C1O[C@H](c2ccccc2)[C@H](c2ccccc2)N2[C@H]1[C@@H](C(=O)N1CCCCCCC1)[C@]1(C(=O)Nc3ccc(C#CCCO)cc31)[C@H]2c1ccccc1OCCO | -2.97
CC(C)C(=C=CC[C@@H](O)c1ccc(OCCO)cc1)C[C@@H](O)COCc1ccccc1 | 1.55
CCCC[C@H]1OB(O)C[C@H]2C1=C(COC)Cn1c(=O)n(-c3ccccc3)c(=O)n12 | -0.214
CCC[C@@H]1C[C@@]1(CCC)[C@@H](NS(=O)(=O)c1cccc2cccnc12)c1ccc(Cl)cc1 | -0.0909
[N-]=[N+]=Nc1ccccc1[C@@H]1OC(c2ccc(OCCCO)cc2)=N[C@]1(CCS(=O)(=O)c1ccccc1)C(N)=O | -0.699
COC(=O)[C@@]1(Cc2ccc(F)cc2)[C@H]2c3cc(C(=O)N(C)C)n(Cc4ccc(Cl)c(C(F)(F)F)c4)c3C[C@H]2CN1C(=O)c1ccccc1 | -3.26
CO[C@H]1O[C@H](CO)[C@@H](OC(=O)Nc2ccc(Oc3ccccc3)cc2)[C@H](OC(=O)Nc2ccc3c(c2)OCO3)[C@H]1OC(=O)Nc1ccc2c(c1)OCO2 | 0.404
CC(C)=CCCC(C)=CC(O)C1C=CC2C(=O)N(C)C(=O)C2N1Nc1ccccc1 (stereo not drawn) | -2.03
CCOC(=O)C[C@H]1[C@H](OC(=O)c2ccc(-c3ccccc3)cc2)[C@@H](NC(=O)Cc2ccc(OC)cc2)c2cc(OCCCO)ccc2N1C(=O)c1ccccc1 | 0.0662
CC(C)C[C@@H]1NC(=O)[C@@H]2C[C@H](C(=O)NCc3ccc(F)cc3)[C@H](c3cccc(OCCO)c3)N2C1=O | 0.919
NC(=O)NCC#Cc1ccc2c(c1)[C@]1(C(=O)N2)[C@H](c2ccccc2OCCO)N2[C@H](c3ccccc3)[C@H](c3ccccc3)OC(=O)[C@H]2[C@@H]1C(=O)Nc1nc2ccccc2s1 | 0.744
C=C(CCCC)/C(=C/C[C@@H](OC(=O)c1ccncc1)c1ccc(OCCO)cc1)c1cc(C(=O)OC)ccc1OC | 0.572
C=C(C)[C@@H]1CC=C(C(O)C2C=CC3C(=O)N(C)C(=O)C3N2Nc2ccccc2)CC1 (stereo partly drawn) | -0.581
O=C1N[C@@H](Cc2ccccc2)C(=O)N2[C@@H]1C[C@@H](C(=O)O)[C@H]2c1cccc(OCCO)c1 | -0.277
COC(=O)C(CC#Cc1ccc2c(c1)[C@]1(C(=O)N2)[C@H](c2ccc(OCCO)cc2)N2[C@H](c3ccccc3)[C@H](c3ccccc3)OC(=O)[C@H]2[C@@H]1C(=O)Nc1nc2ccccc2s1)C(=O)OC | -0.257
C=CCN1C(=O)[C@@]2(Cc3ccccc31)N=C(c1ccc(OCCCO)cc1)O[C@H]2c1ccccc1 | -2.81
